MCF10A rereplic: A quantitative high throughput screen for small molecules that induce DNA re-replication in MCF 10a normal breast cells. MCF 10A DNA re-replication, Hoechst nuclear intensity, 48 h. Potency, µM (doses to about 46.1 µM), most hits filed as activators. 350,000 tested, 2.9% active. AID 624296, 2012; note: nearly all actives have a fitted effect of over 50% in size
SW480 rereplic: A quantitative high throughput screen for small molecules that induce DNA re-replication in SW480 colon adenocarcinoma cells. SW480 DNA re-replication, Hoechst DNA content imaging, 48 h. 340,000 tested, 1.8% active. Potency, µM (doses to about 46.1 µM), usual class: activators; note: nearly all actives have a fitted effect of over 55% in size
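Quantitative HTS format with DMSO vehicle controls; 48 hr drug incubation at 37 C, then 40 min Hoechst staining and scanning imager measurement at 405 nm excitation.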
HT1080-NT tox: qHTS for induction of synthetic lethality in tumor cells producing 2HG: qHTS for the HT-1080-NT fibrosarcoma cell line; HT-1080-NT fibrosarcoma viability, CellTiter-Glo ATP luminescence, 48 h; Potency, µM (highest dose often 46.1 µM), actives largely listed as cytotoxic; 360,000 tested, 1.6% active;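 note: NT is the 2HG producing partner of a matched IDH1 knockdown line; nearly all actives have a fitted effect of over 55% in size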
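750 cells/well, RPMI + 5% FBS; 2 h settle, compound pin-transfer, 48 h at 37 degrees C. CellTiter-Glo 10 min RT, luminescence. Normalized to DMSO and media-only wells.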
KB-V1 MDR tox: qHTS assay for MDR1-selective chemotherapeutics: Primary screen using the drug-selected MDR subline cells KB-V1; KB-V1 MDR cells viability, CellTiter-Glo, 72 h; Potency, µM (doses to about 46.1 µM), most hits filed as cytotoxic; 400,000 tested, 3.4% active; AID 1347076, 2019; note: nearly all actives have a fitted effect of over 60% in size
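Following 72 h at 37 degrees C with compound, KB-V1 cell viability was read by CellTiter-Glo luminescence, medium being phenol-red-free DMEM plus 10% FBS; concentration-response parameters came from normalized, curve-fitted qHTS data.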
HT1080 IDH1KD tx: qHTS for induction of synthetic lethality in tumor cells producing 2HG: qHTS for the HT-1080-IDH1KD cell line; 360,000 tested, 2% active; Potency, µM (top dose mostly 46.1 µM), most hits filed as cytotoxic; HT-1080 IDH1 knockdown viability, ATP luminescence, 48 h
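Knockdown cells (IDH1KD HT-1080) received compounds 2 h after plating at 750 cells/well and were kept 48 h at 37 °C in 5% FBS RPMI. A CellTiter-Glo luminescence read gave % activity for curve fitting.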
KB-3-1 tox: qHTS assay for MDR1-selective chemotherapeutics: Primary screen using the parental adenocarcinoma cell KB-3-1. KB-3-1 viability, CellTiter-Glo ATP luminescence, 72 h. Potency, µM (series often up to 46.1 µM), actives largely listed as cytotoxic. 400,000 tested, 1.4% active. AID 1347075, 2019; note: nearly all actives have a fitted effect of over 60% in size
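Cells are dispensed, compounds pinned in, plates held at 37 °C for 72 h, then CellTiter-Glo is added and luminescence read after 10 minutes. Cell line: parental KB-3-1 in phenol-red-free DMEM, 10% FBS.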
Numbers stand for hits; n = inactive; u = inconclusive; x = not tested or not shown; ! = not confirmed by another sample; [ ] = another dose, or the depositor's remark. In the library only some 7.9% were active in any assay of this set; here they are far more common. Calls come from the whole dose curve; as a rule, active = well fitted curve in the direction sought with a large enough effect; inconclusive = small, poorly fitted or top-dose-only effect, or another doubt; inactive = no such curve, though single readings can be large; an effect the other way counts as inactive or inconclusive.

SMILES	MCF10A rereplic	SW480 rereplic	HT1080-NT tox	KB-V1 MDR tox	HT1080 IDH1KD tx	KB-3-1 tox
O=C(O)C1CCCN1S(=O)(=O)c1ccc(F)cc1 (stereo not given)	n	n	n	n	n	n
CCc1ccc(NC(=O)c2c(C(=O)Nc3ccccc3)sc3nc(C)cc(=O)n23)cc1	18µM	n	u	n	n	n
COc1cc(C(=O)/C=C/c2cccnc2)ccc1O	5.8µM	16.4µM	u	u	u	u
CCOC(=O)C1(CCc2ccccc2)CCN(C(=O)c2occc2C)CC1	n	1.6µM	n	u	n	n
CCNC(=O)C1(C)CCN(Cc2csc(-c3ccccc3)n2)C1 (stereo not given)	x	x	n	n	n	n
COc1ccc(C(=O)NCc2cc(C)nc3ccccc23)cc1	u	u	u	n	u	18µM
COc1ccc(S(=O)(=O)c2c(O)c3ccc(C(=O)NCc4ccc(F)cc4)cc3[nH]c2=O)cc1	x	x	x	n	x	n
CCCCC(=O)N/N=C/c1ccc(-c2ccc([N+](=O)[O-])cc2)o1	n	n	n	n	n	n
CCC(CC)C(=O)Nc1cccc(C(=O)c2ccccc2)c1	n	n	n	9.2µM	n	n
CC1CC(C)CN(C(=O)C2CCC(CNS(=O)(=O)c3ccccc3)CC2)C1 (stereo not given)	n	n	n	n	n	n
N#Cc1c(C(F)(F)F)cc(-c2ccccc2)[nH]c1=O	u	n	n	u	n	n
Cc1ccc(-c2nnn(CC(=O)N(c3ccccc3)C(C(=O)NCC3CCCO3)c3ccc(F)cc3)n2)o1 (stereo not given)	n	n	n	n	n	n
CCNC(=O)c1c(NC(=O)c2cc(=O)c3ccc(C)c(C)c3o2)sc2c1CCCC2	x	x	x	u	x	n
O=C(CSc1ccc(-c2ccco2)nn1)Nc1ccc(F)cc1	n	n	n	10µM	n	n
O=C1N(CCCN2C(=O)C3(OCCO3)c3ccccc32)c2ccccc2C12OCCO2	n	n	n	11.6µM	n	n
Clc1ccccc1Cn1nnc2c(Nc3ccccc3)ncnc21	13µM	n	n[9.24 µM]	n	n	n
CCOc1ccc(-c2nc(N)ncc2Oc2ccc(OC)cc2)c(O)c1	u	n	23µM	u	u	n
COCc1cc(C)nc2sc(C(=O)Nc3ccccc3Br)c(N)c12	u	1.8µM	n	n	n	n
COc1ccc(CCC(C)NCC2CCCCC2)cc1 (stereo not given)	u	u	n	21µM	n	u
CSc1ccccc1OCc1cc(C(=O)NCCC2=CCCCC2)no1	n	n	u	23µM	n	n
COc1cc(C(=O)Nc2ccc(S(=O)(=O)NC(C)(C)C)cc2)cc(OC)c1OC	u	n	n	n	n	n
CSc1ccc(-c2nc3ncccn3c2Nc2ccc(C)c(C)c2)cc1	x	x	x	n	x	n
O=C(CSc1ccccc1Cl)NC1CCCc2ccccc21 (stereo not given)	n	n	n	n	n	n
O=c1cc2c(n[nH]1)-c1ccccc1CC2	n	n	n	u	n	1.3µM
O=C1c2ccccc2C(=O)N1CC(=O)N1c2ccccc2Sc2ccc(C(F)(F)F)cc21	n	n	n	18µM	n	n
SMILES	MCF10A rereplic	SW480 rereplic	HT1080-NT tox	KB-V1 MDR tox	HT1080 IDH1KD tx	KB-3-1 tox
[O-][N+]12CCCc3cccc(c31)CCC2	x	x	x	n	x	n
Cn1c(CN2CCCC2)nc2cc(NC(=O)Nc3ccccc3)ccc21	n	n	n	n	n	n
COc1cccc(Nc2nc3ccc(C(=O)c4ccccc4)cc3n3cnnc23)c1	9.2µM	18µM	n	n	n	n
COc1cc(-c2c(C#N)c(N)nc3c2CCCC3)ccc1O	n	n	n	n	n	n
COc1cccc(/C=N/n2c(N)c(S(=O)(=O)c3cccs3)c3nc4ccccc4nc32)c1	n	n	n	n	n	n
COC(=O)c1cc(Nc2cc(C)c3c(O)cccc3n2)cc(C(=O)OC)c1	n	u	n	n	n	n
COc1ccc(/C=C(\C)C(=O)NO)cc1	x	x	n	x	n	x
COc1cc(OC)c2c(C)cc(=O)oc2c1C(CCN1CCOCC1)c1ccc(N(C)C)cc1 (stereo not given)	n	n	n	n	n	n
COc1cc(CNc2ccc(N3CCN(C(C)=O)CC3)cc2)ccc1OCc1ccccc1	n	n	n	7.31µM	n	u
CCCCn1c(SCC(=O)Nc2nnc(C(C)C)s2)nc2c1c(=O)n(C)c(=O)n2C	u	n	n	2.31µM	n	u
COc1ccc(-n2c(CCC(=O)O)ccc2-c2ccccc2)c(OC)c1	x	x	x	n	x	n
CC(C)n1nnnc1SCC(=O)N(C)C1CCS(=O)(=O)C1 (stereo not given)	n	n	n	u	n	n
O=C(/C=C/c1ccco1)NC(=S)Nc1nc(-c2ccc3ccccc3c2)cs1	1.2µM	u	u	5.2µM	u	4.6µM
O=C(/C=C\c1ccco1)Nc1cc([N+](=O)[O-])ccc1F	u	0.58µM	1.5µM	1.2µM	u	4.1µM
Cc1ccc(C)c(N=Nc2ccc(O)c3ncccc23)c1	16µM	n	u	u	u	n
C=CCn1c(=O)c(C(=O)NCc2ccccc2Cl)c(O)c2ccccc21	23µM	n	n	n	n	u
Cn1c(=O)c2sccc2n2c(CCCC(=O)Nc3ccc(F)c(F)c3)nnc12	x	x	x	n	x	n
O=C(N/N=C\c1cccc([N+](=O)[O-])c1O)C1COc2ccccc2O1 (stereo not given)	n	u	u	n	u	n
Nc1cc2nsnc2cc1Br	u	18µM	n	n	u	n
CC(CCc1ccccc1)NC(=O)COC(=O)c1ccc(NC(=O)CC#N)cc1 (stereo not given)	n	n	n	n	n	n
Cc1ccc(OCCN2CCCC2)cc1	u	15µM	n	n	n	n
CN(C)c1ccc(/C=N/Nc2nncc3ccccc23)cc1	n	n[1.84 µM]	n	n	n	n
Cc1sc2nc3c4ccccc4c(NCc4ccco4)nn3c(=O)c2c1C	2.6µM	4.6µM	n	n	n	n
Cc1ccc(C(C)C)c(OCCNC(=S)Nc2cccc3ccccc23)c1	u	5.6µM	5.6µM	n	7.9µM	u

Assay outcomes from PubChem.
